# Measured values: PubChem BioAssay (NCATS)
# Inconclusive results are not listed. A call without a number means that no potency is given here. Activity calls are given as the source filed them. Unless noted, calls follow the shape of the dose curve; as a rule, active = well fitted curve in the direction sought with a large enough effect; inconclusive = small, poorly fitted or top-dose-only effect, or another doubt; inactive = no such curve, though single readings can be large; an effect the other way counts as inactive or inconclusive.
# Assays:
# [1] = target: Cytochrome P450 2C9 (Homo sapiens) (UniProt P11712); experiment: Cytochrome P450 family 2 subfamily C member 9 (CYP2C9) small molecule antagonists: luciferase biochemical (cell-free) qHTS assay (AID 1645842; active = well fitted curve in the direction sought with a large enough effect in the repeat runs; an effect the other way counts as inactive or inconclusive; also: nearly all actives have a fitted effect of over 55% in size; as to activity change, negative = inhibition: series mostly up to about 57 µM)
# Chain of Cytochrome P450 2C9 (Homo sapiens) (P11712 whole entry, looked up): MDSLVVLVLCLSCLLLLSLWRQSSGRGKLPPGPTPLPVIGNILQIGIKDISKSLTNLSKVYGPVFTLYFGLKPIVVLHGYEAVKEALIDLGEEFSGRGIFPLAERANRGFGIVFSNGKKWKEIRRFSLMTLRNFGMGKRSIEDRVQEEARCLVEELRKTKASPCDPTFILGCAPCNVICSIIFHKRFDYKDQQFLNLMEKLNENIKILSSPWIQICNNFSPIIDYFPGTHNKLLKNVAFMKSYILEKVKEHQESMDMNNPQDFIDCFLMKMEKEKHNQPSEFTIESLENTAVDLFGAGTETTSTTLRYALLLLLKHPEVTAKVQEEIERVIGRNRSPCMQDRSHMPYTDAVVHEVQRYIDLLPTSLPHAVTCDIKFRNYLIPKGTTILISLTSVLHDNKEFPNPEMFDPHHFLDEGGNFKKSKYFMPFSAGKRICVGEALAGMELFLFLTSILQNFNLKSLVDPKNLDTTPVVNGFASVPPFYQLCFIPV
# How it was run: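 P450-Glo CYP2C9 system: proluciferin substrate with enzyme in mix containing 0.4% BSA, 10 min at room temperature, then NADPH regeneration solution added and incubated 1 h at 37C. Detection reagent stopped reaction; luminescence read after 20 min as RLU.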
# Papain (Carica papaya) = Papain (Carica papaya) (UniProt P00784); experiment: Primary qHTS assay for inhibitors of the protease papain (AID 1645873);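 also: papain turnover of Z-FR-AMC read as the AMC fluorescence gain over 10 min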; as to activity change, negative = inhibition: series mostly up to about 50 µM
# Chain of Papain (Carica papaya) (P00784 whole entry, looked up, the tested form may be a part): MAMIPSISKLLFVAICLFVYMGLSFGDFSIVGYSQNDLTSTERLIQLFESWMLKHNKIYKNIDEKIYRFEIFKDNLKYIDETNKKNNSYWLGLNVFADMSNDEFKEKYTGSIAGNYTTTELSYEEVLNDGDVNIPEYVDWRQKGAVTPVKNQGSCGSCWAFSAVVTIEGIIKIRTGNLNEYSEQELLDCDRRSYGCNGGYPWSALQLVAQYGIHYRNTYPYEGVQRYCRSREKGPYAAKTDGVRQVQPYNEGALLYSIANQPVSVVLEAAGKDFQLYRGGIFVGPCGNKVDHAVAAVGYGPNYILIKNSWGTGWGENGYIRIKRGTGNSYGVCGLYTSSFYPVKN
# [2] = Primary qHTS for inhibitors of nuclear receptor binding SET domain protein 2 (NSD2) in an isogenic RCH-ACV NSD2 p.E1099K mutant (9B) (AID 1645876); also: nearly all actives have a fitted effect of over 70% in size
# [3] = Primary qHTS for inhibitors of nuclear receptor binding SET domain protein 2 (NSD2) in an RCH-ACV wild type WT cells (2C) (AID 1645877); also: nearly all actives have a fitted effect of over 70% in size
# Potency is read from the fitted curve at half-maximal effect.
structure (smiles),measurement,setting,value
Cc1cc(N)c2ccccc2[n+]1CCCCCCCCCC[n+]1c(C)cc(N)c2ccccc21,Potency,[1],inactive
same,Potency,Papain (Carica papaya),15.8 µM (active)
same,Potency,[2],2.9 µM (active)
same,Potency,[3],3.25 µM (active)
C[C@H](NC(CCc1ccccc1)C(=O)O)C(=O)N1CCC[C@H]1C(=O)O (stereo partly drawn),Potency,[1],inactive
same,Potency,Papain (Carica papaya),inactive
same,Potency,[2],inactive
same,Potency,[3],inactive
NC(N)=NCCC[C@H](N)C(=O)O,"activity change, negative = inhibition",[1],-6.78% [at 4.83 µM] (inactive)
same,Potency,Papain (Carica papaya),inactive
same,outcome,[2],inactive [at 4.96 µM]
COc1ccc2c(c1)C(=O)N(CCc1ccc(S(=O)(=O)NC(=O)NC3CCCCC3)cc1)C(=O)C2(C)C,Potency,[1],13.8 µM (active)
OCC(O)CN1CCN(c2ccccc2)CC1 (stereo not drawn),Potency,[1],inactive
same,Potency,[2],inactive
same,Potency,[3],inactive
O=S(=O)(O)NC1CCCCC1,Potency,[1],inactive
same,Potency,[2],inactive
same,Potency,[3],inactive
CCN(CC)C(=O)Nc1ccc(OCC(O)CNC(C)(C)C)c(C(C)=O)c1 (stereo not drawn),Potency,[1],inactive
same,Potency,[2],inactive
same,Potency,[3],inactive
NC(=O)NC(=O)Cc1ccccc1,Potency,[1],inactive
same,Potency,[2],inactive
same,Potency,[3],inactive
CCN(CC)CCNC(C(=O)OCCC(C)C)c1ccccc1 (stereo not drawn),Potency,[1],inactive
same,Potency,[2],inactive
same,Potency,[3],inactive
Cc1ncc(COP(=O)(O)O)c(C=O)c1O,Potency,[1],inactive
same,Potency,[2],inactive
same,Potency,[3],inactive
O=C(O)[C@H](O)c1ccccc1,Potency,[1],inactive
same,Potency,[2],inactive
same,Potency,[3],inactive
COc1cc(C)c(Cc2cnc(N)nc2N)cc1OC,Potency,[1],inactive
same,Potency,[2],inactive
same,Potency,[3],inactive
Nc1nc2c(ncn2CCC(CO)CO)c(=O)[nH]1,Potency,[1],inactive
same,Potency,[2],inactive
same,Potency,[3],inactive
Cn1cc[nH]c1=S,Potency,[1],inactive
same,Potency,[2],inactive
same,Potency,[3],inactive
CCC(=O)Nc1ccc(O)cc1,Potency,[1],inactive
same,Potency,[2],inactive
same,Potency,[3],inactive
NCCNCCNCCNCCN,"activity change, negative = inhibition",[1],18.2% [at 11.5 µM] (inactive)
same,"activity change, negative = viability loss",[2],-1.38% [at 9.23 µM] (inactive)
same,"activity change, negative = cell killing",[3],-16.9% [at 9.23 µM] (inactive)
O=C1c2c(O)cccc2Cc2cccc(O)c21,Potency,[1],inactive
same,Potency,[2],inactive
same,Potency,[3],inactive
CN(N=O)C(=O)N[C@@H]1[C@@H](O)[C@H](O)[C@@H](CO)O[C@@H]1O,Potency,[1],inactive
same,Potency,[2],inactive
same,Potency,[3],inactive
COc1cc2[nH]c(=O)[nH]c(=O)c2cc1OC,Potency,[1],inactive
same,Potency,[2],inactive
same,Potency,[3],inactive
O=C(Oc1ccccc1C(=O)O)c1ccccc1O,Potency,[1],inactive
same,Potency,[2],inactive
same,Potency,[3],inactive
CC(O)COc1ccccc1 (stereo not drawn),Potency,[1],inactive
same,Potency,[2],inactive
same,Potency,[3],inactive
NC1CCN(c2cccc(Cl)n2)CC1,Potency,[1],inactive
same,Potency,[2],inactive
same,Potency,[3],inactive
CCOc1ccc2ccccc2c1C(=O)N[C@@H]1C(=O)N2[C@@H]1SC(C)(C)[C@@H]2C(=O)O,Potency,[1],inactive
same,Potency,[2],inactive
same,Potency,[3],inactive
CN1CCOC(c2ccccc2)c2ccccc2C1 (stereo not drawn),Potency,[1],inactive
same,Potency,[2],inactive
same,Potency,[3],inactive
O=C1O[C@H](CO)[C@@H](O)[C@H](O)[C@H]1O,Potency,[1],inactive
same,Potency,[2],inactive
same,Potency,[3],inactive
CCCCC(CC)COC(=O)c1ccccc1O (stereo not drawn),Potency,[1],inactive
same,Potency,[2],inactive
same,Potency,[3],inactive
NCC(=O)CCC(=O)O,Potency,[1],inactive
same,Potency,[2],inactive
same,Potency,[3],inactive
CC1(C)CO[C@@H](CC(=O)O)CN1,Potency,[1],inactive
same,Potency,[2],inactive
same,Potency,[3],inactive
NS(=O)(=O)c1cc2c(cc1Cl)NC(CSCc1ccccc1)=NS2(=O)=O,Potency,[1],5.49 µM (active)
same,Potency,[2],inactive
same,Potency,[3],inactive
OCC(CO)N[C@H]1C[C@](O)(CO)[C@@H](O)[C@H](O)[C@H]1O,Potency,[1],inactive
same,Potency,[2],inactive
same,Potency,[3],inactive
COC(=O)[C@H]1[C@H]2C[C@@H]3c4[nH]c5cc(OC)ccc5c4CCN3C[C@H]2C[C@@H](OC(=O)COc2ccc(OC)cc2)[C@@H]1OC,Potency,[1],inactive
same,Potency,[2],inactive
same,Potency,[3],inactive
O=C1O[C@H]([C@@H](O)CO)C(O)=C1O,Potency,[1],inactive
same,Potency,[2],inactive
same,Potency,[3],inactive
CCC(=O)c1ccc(O)cc1,Potency,[1],inactive
same,Potency,[2],inactive
same,Potency,[3],inactive
O=C(O)Cc1sc(-c2ccccc2)nc1-c1ccc(Cl)cc1,Potency,[1],4.9 µM (active)
same,Potency,[2],inactive
same,Potency,[3],inactive
CC(=O)NC(Cc1ccccc1)C(=O)O (stereo not drawn),Potency,[1],inactive
same,Potency,[2],inactive
same,Potency,[3],inactive
NS(=O)(=O)c1cc2c(cc1C(F)(F)F)NC(Cc1ccccc1)NS2(=O)=O (stereo not drawn),Potency,[1],inactive
same,Potency,[2],inactive
same,Potency,[3],inactive
NC(=O)c1ncn([C@@H]2O[C@H](CO)[C@@H](O)[C@H]2O)c1N,Potency,[1],inactive
same,Potency,[2],inactive
same,Potency,[3],inactive
Cn1c(=O)c2c(ncn2CC2OCCO2)n(C)c1=O,Potency,[1],inactive
same,Potency,[2],inactive
same,Potency,[3],inactive
Oc1cn2c(n1)Nc1ccc(Cl)c(Cl)c1C2,Potency,[1],6.74 µM (active)
same,Potency,[2],inactive
same,Potency,[3],inactive
CCCOC(=O)c1ccccc1,Potency,[1],inactive
same,Potency,[2],inactive
same,Potency,[3],inactive
CCn1cc(C(=O)O)c(=O)c2cnc(N3CCNCC3)nc21,Potency,[1],inactive
same,Potency,[2],inactive
same,Potency,[3],inactive
